# Values joined by “and” are separate entries in the source; they are usually repeats but may differ in a detail not shown here. Identical values can stand only once. Active and inactive are the calls of the source. Rule as the data show it, unless noted: active = inhibition above about 80%; inactive = the rest.
# Key:
# [1] = galactose survival enhancers in mitochondrial complex I cybrids – cell-based, galactose medium, ATP luminescence, primary screen (AID 1645843;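 active = z-score of at least 1.8 in each of two replicates, scored against plate mean and spread of sample wells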;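 also: positive z means more ATP and so rescue of galactose-driven cybrid death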); details: complex I mutant cybrid cells, 72 h, stronger effect = higher value
# [2] = test system: F380Y; experiment: BK channel mutant inhibitors and activators – cell-based, U2OS BacMam, thallium flux, beta subunits, selectivity assay, profiling panel (AID 1259406;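 active = thallium flux through the channel raised or lowered by more than 3 SD from vehicle-only wells, actives on both sides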;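 also: initial slope of Thallos dye fluorescence rise after thallium is added; log ratio against the mean of 0.3% DMSO vehicle wells on the same plate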); details: U2OS BacMam BK variants, at 30 µM
# [3] = test system: F380Y/beta1; experiment: as above; details: U2OS BacMam BK variants, at 30 µM
# [4] = biological target: NAD(+) hydrolase SARM1 (Homo sapiens) (UniProt Q6SZW1); experiment: blocking NAD cleavage by SARM1 SAM-TIR – cell lysate, NAD-Glo luminescence (AID 1508614;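 active = compound whose remaining NAD level is above about 45 nM, limit read from the data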;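 also: higher remaining NAD means stronger inhibition of SARM1 NADase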); details: SAM-TIR HEK293T lysate NADase, at 1 µM, stronger effect = higher value
# Sequence of NAD(+) hydrolase SARM1 (Homo sapiens) (Q6SZW1 whole entry, looked up): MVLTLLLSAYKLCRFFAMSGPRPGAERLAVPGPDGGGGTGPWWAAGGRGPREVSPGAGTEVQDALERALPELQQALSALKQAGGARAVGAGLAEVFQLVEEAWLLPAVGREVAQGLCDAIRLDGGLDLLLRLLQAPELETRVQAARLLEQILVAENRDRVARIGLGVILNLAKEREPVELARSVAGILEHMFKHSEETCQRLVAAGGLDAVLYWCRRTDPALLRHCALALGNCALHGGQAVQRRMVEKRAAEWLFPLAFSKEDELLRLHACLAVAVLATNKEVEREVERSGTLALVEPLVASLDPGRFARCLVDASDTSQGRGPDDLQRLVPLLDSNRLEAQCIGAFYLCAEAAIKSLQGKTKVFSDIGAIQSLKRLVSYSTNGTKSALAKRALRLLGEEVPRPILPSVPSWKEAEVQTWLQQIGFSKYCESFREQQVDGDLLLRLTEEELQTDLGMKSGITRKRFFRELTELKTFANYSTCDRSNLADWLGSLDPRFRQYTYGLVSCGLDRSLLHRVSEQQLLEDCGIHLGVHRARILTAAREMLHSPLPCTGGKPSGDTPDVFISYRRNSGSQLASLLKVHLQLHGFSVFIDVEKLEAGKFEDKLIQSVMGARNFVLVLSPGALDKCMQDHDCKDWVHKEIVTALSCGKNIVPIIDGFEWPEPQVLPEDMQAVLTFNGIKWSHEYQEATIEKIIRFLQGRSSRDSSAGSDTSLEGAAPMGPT
# [5] = growth inhibition, single agent or in combination, cell-based, chromothripsis tumors, cisplatin or BGB combos (AID 1671449); details: LFS_MB_P medulloblastoma cells;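 also: cells exposed for 96 hours; 0% = vehicle DMSO and 100% = killing by high DMSO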
# [6] = growth inhibition, single agent and combos, cell-based, chromothripsis tumors, cisplatin or BGB combos (AID 1671450); details: HDN33 neuroblastoma cells, stronger effect = higher value;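 also: cells exposed to compound for four days; 0% = vehicle DMSO and 100% = cell killing by high DMSO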
# [7] = growth inhibition, single agents and combos, ICB984, cell-based, cisplatin or BGB combos, synergistic combos for chromothripsis tumors (AID 1671451; call rule not given here;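 also: cells exposed for 96 hours before readout; 0% = vehicle DMSO and 100% = killing by high DMSO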); details: ICB984 medulloblastoma cells, drug combinations, stronger effect = higher value
# [8] = growth inhibition, single agents and combos, LFS_MB_1R, cell-based, cisplatin or BGB combos, synergistic combos for chromothripsis tumors (AID 1671452); details: LFS_MB_1R medulloblastoma cells, stronger effect = higher value;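 also: cells exposed for 96 hours before readout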
# [9] = growth inhibition, single agents and combos, HTB85, cell-based, BGB or cisplatin IC20 combos, synergistic combos for chromothripsis tumors (AID 1671453); details: HTB85 osteosarcoma cells, drug combinations, stronger effect = higher value;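 also: cells exposed for 96 hours before readout; 0% = vehicle DMSO and 100% = high DMSO killing control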
# [10] = growth inhibition, single agents and combos, CRL2098, cell-based, BGB or cisplatin IC20 combos, synergistic combos for chromothripsis tumors (AID 1671454); details: CRL2098 osteosarcoma cells, drug combinations, stronger effect = higher value;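 also: cells exposed for 96 h before readout; 0% = vehicle DMSO and 100% = killing by high DMSO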
# [11] = growth inhibition, single agents and combos, HD-MB03, cell-based, BGB or cisplatin IC20 combos, synergistic combos for chromothripsis tumors (AID 1671455; in the data active = inhibition above about 83%;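 also: 0% = vehicle DMSO and 100% = high DMSO as cytotoxic control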); details: HD-MB03 medulloblastoma cells, stronger effect = higher value
# [12] = growth inhibition, single agents and combos, UWB1.289, cell-based, BGB or cisplatin combos, synergistic combos for chromothripsis tumors (AID 1671456); details: UWB1.289 ovarian carcinoma cells, stronger effect = higher value;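 also: cells exposed to compound for four days; 0% = vehicle DMSO and 100% = killing by high DMSO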
# [13] = growth inhibition, single agents and combos, LFS_MB_2R, cell-based, cisplatin combos, synergistic combos for chromothripsis tumors (AID 1671457); details: LFS_MB_2R medulloblastoma cells, stronger effect = higher value;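 also: cells exposed to compound for four days before readout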
# [14] = growth inhibition, MDA-MB-436, cell-based, BGB or cisplatin combos, synergistic combos for chromothripsis tumors (AID 1671458; call rule not given here;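 also: cells exposed for 96 hours; 0% = vehicle DMSO and 100% = killing by high DMSO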); details: MDA-MB-436 breast carcinoma growth inhibition, drug combinations, stronger effect = higher value
# [15] = UWB1.289_BRCA1 ovarian cancer growth, cell-based, BGB or cisplatin combinations (AID 1671459); details: UWB1.289 BRCA1 ovarian carcinoma, drug combinations, stronger effect = higher value
# [16] = drug combination toxicity in non-malignant astrocytes – cell-based, BGB or cisplatin IC20 combos, cytotoxicity control for chromothriptic childhood tumor combination screen (AID 1671460); details: Human astrocytes, viability inhibition, drug combinations, at 0.5 µM, stronger effect = higher value;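 also: cells exposed to compounds for 96 hours before viability readout; 0% = vehicle and 100% = killing control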
# [17] = BT084 cell growth, single and combined drugs, ICGC_MB145, cisplatin and BGB IC40 combos (AID 1671461); details: BT084 medulloblastoma cells, drug combinations, stronger effect = higher value;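 also: cells exposed to drugs for 96 hours; 0% = vehicle DMSO and 100% = high DMSO full killing control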
# [18] = RCMB18 cell growth, single agent and combined, cisplatin and BGB IC40 combos (AID 1671462); details: RCMB18 medulloblastoma cells, stronger effect = higher value;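 also: cells exposed to compound for four days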
# [19] = CRL1545 cell growth, single agent and combined, cisplatin and BGB IC20 combos (AID 1671464); details: CRL1545 osteosarcoma cells, stronger effect = higher value;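 also: cells exposed to compound for 96 hours before readout; 0% = vehicle DMSO and 100% = high DMSO killing control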
# [20] = measured here: combination with BGB IC40, at 0.05 µM
# [21] = measured here: with BGB IC20 combination, at 0.5 µM
# [22] = measured here: with cisplatin IC20 combination, at 0.5 µM
# [23] = measured here: combination with cisplatin, at 0.5 µM
# [24] = measured here: combination with cisplatin, at 5 µM
smiles,measurement,setting,value
CNCC(O)c1ccc(O)c(O)c1 (stereo unspecified),z-score,[1],-1.02 (inactive) and -0.655 (inactive)
same,log fold change Tl+ flux,[2],-0.0223 (inactive)
same,log fold change Tl+ flux,[3],-0.0248 (inactive)
C[C@]12C[C@H](O)[C@H]3[C@@H](CCC4=CC(=O)CC[C@@]43C)[C@@H]1CC[C@@H]2C(=O)CO,z-score,[1],-0.085 (inactive) and -0.065 (inactive)
same,log fold change Tl+ flux,[2],0.0367 (inactive)
same,log fold change Tl+ flux,[3],0.0921 (inactive)
Cc1cccc(C)c1NC(=O)C(C)N (stereo unspecified),z-score,[1],0.04 (inactive) and 0.79 (inactive)
same,log fold change Tl+ flux,[2],-0.00461 (inactive)
same,log fold change Tl+ flux,[3],-0.0545 (inactive)
CNNCc1ccc(C(=O)NC(C)C)cc1,remaining NAD,[4],10 nM (inactive)
same,z-score,[1],-0.975 (inactive) and 0.615 (inactive)
same,inhibition,"[5]; at 0.5 µM, stronger effect = higher value",-4.96% (inactive) and -7.28% (inactive)
same,inhibition,"[5]; measured here: combination with BGB IC20, at 0.005 µM",0.865% and -3.27%
same,inhibition,"[5]; measured here: combination with BGB IC40, at 0.005 µM",4.15% and 7.38%
same,inhibition,[5]; [20],-4.16% and -2.23%
same,inhibition,"[5]; measured here: combination with cisplatin, at 0.5 µM, stronger effect = higher value",-13.4% and -33.1%
same,inhibition,"[5]; measured here: combination with cisplatin, at 5 µM, stronger effect = higher value",33.1% and 11.1%
same,inhibition,"[6]; BGB combo, at 5 µM",11.7% and 16.1%
same,inhibition,[6]; at 0.5 µM,10.7% (inactive) and 6.09% (inactive)
same,inhibition,"[6]; cisplatin combo, at 5 µM",11.5% and 15.1%
same,inhibition,[6]; [21],8.82% and -6.43%
same,inhibition,[6]; [22],7.54% and 20.8%
same,inhibition,"[6]; single agent, at 5 µM",17.8% and 2.31%
same,inhibition,"[7]; BGB IC20 combo, at 0.005 µM",9.83% and 1.87%
same,inhibition,"[7]; BGB IC40 combo, at 0.005 µM",-24.6% and -19.9%
same,inhibition,"[7]; BGB IC40 combo, at 0.05 µM",-27.1% and 7.42%
same,inhibition,[7]; at 0.5 µM,-17.4% (inactive) and -14% (inactive)
same,inhibition,"[7]; cisplatin combo, at 0.05 µM",-31.7% and 4.83%
same,inhibition,"[7]; cisplatin combo, at 0.5 µM",-11.9% and -3.72%
same,inhibition,"[7]; cisplatin combo, at 5 µM",2.16% and -28.3%
same,inhibition,"[7]; measured here: 5 uM single agent, at 5 µM",3.31% and -11.8%
same,inhibition,[8]; at 0.5 µM,9.11% (inactive) and -17.9% (inactive)
same,inhibition,[8]; [20],11.1% and -7.89%
same,inhibition,[8]; [23],9.64% and -15.3%
same,inhibition,[8]; [24],-32.2% and -1.85%
same,inhibition,[9]; at 0.5 µM,-1.94% (inactive) and -4.22% (inactive)
same,inhibition,"[9]; measured here: with BGB IC20, at 0.5 µM",2.72% and -14.1%
same,inhibition,"[9]; measured here: with BGB IC20, at 5 µM",4.14% and -30.2%
same,inhibition,"[9]; measured here: with cisplatin IC20, at 0.5 µM",-5.46% and -13.6%
same,inhibition,"[9]; measured here: with cisplatin IC20, at 5 µM",-7.6% and -38.8%
same,inhibition,"[9]; single agent, at 5 µM",3.42% and -2.23%
same,inhibition,[10]; at 0.5 µM,3.58% (inactive) and -35.9% (inactive)
same,inhibition,"[10]; measured here: combination with BGB at IC20, at 0.5 µM",-18.3% and -64.1%
same,inhibition,"[10]; measured here: combination with cisplatin at IC20, at 0.5 µM",-1.94% and -14.9%
same,inhibition,[11]; at 0.5 µM,1.99% (inactive) and 3.37% (inactive)
same,inhibition,"[11]; measured here: combo with BGB at IC20, at 0.5 µM",-4.48% and 4.11%
same,inhibition,"[11]; measured here: combo with cisplatin at IC20, at 0.5 µM",6.48% and 0.786%
same,inhibition,[12]; at 0.5 µM,13% (inactive) and 7.15% (inactive)
same,inhibition,"[12]; measured here: inhibition with BGB combination, at 0.05 µM",3.19% and 1.17%
same,inhibition,"[12]; measured here: inhibition with cisplatin combination, at 0.05 µM",22.9% and 3.56%
same,inhibition,[13]; at 0.5 µM,14.1% (inactive) and 0.23% (inactive)
same,inhibition,[13]; [23],6.63% and -1.71%
same,inhibition,[13]; [24],15.9% and -32.2%
same,inhibition,[14]; at 0.5 µM,0.31% (inactive) and -0.08% (inactive)
same,inhibition,"[14]; measured here: BGB combination, at 0.5 µM",1.37% and 5.96%
same,inhibition,"[14]; measured here: BGB combination, at 5 µM",-3.48% and 5.4%
same,inhibition,"[14]; measured here: cisplatin combination, at 0.5 µM",0.65% and -2.59%
same,inhibition,"[14]; measured here: cisplatin combination, at 5 µM",-3.21% and 0.056%
same,inhibition,"[15]; BGB combination, concentration series, at 5 µM",-3.07% and 11.5%
same,inhibition,[15]; at 0.5 µM,8.92% (inactive) and 4.36% (inactive)
same,inhibition,"[15]; cisplatin combination, concentration series, at 5 µM",2.73% and 5.28%
same,inhibition,[16],-1.46% (inactive) and -4.45% (inactive)
same,inhibition,[16]; measured here: combo with BGB IC20,4.04% and -5.12%
same,inhibition,[16]; measured here: combo with cisplatin IC20,-5.05% and -7.38%
same,inhibition,[17]; at 0.5 µM,9.13% (inactive) and -8.81% (inactive)
same,inhibition,"[17]; cisplatin combination, at 0.5 µM",-8.59% and 0.014%
same,inhibition,"[17]; cisplatin combination, at 5 µM",13.7% and 11%
same,inhibition,"[17]; measured here: BGB IC40 combination 0.05 uM, at 0.05 µM",8.15% and 2.42%
same,inhibition,"[17]; single agent, at 5 µM",-0.995% and -8.33%
same,inhibition,[18]; at 0.5 µM,5.59% (inactive) and 7.58% (inactive)
same,inhibition,"[18]; cisplatin combo, at 5 µM",1.81% and -25.8%
same,inhibition,"[18]; measured here: BGB IC40 combination, at 0.05 µM",-9.15% and -22.9%
same,inhibition,[18]; [23],38.1% and 9.89%
same,inhibition,"[18]; single agent, at 5 µM",-25.5% and 7.57%
same,inhibition,[19]; at 0.5 µM,-9.96% (inactive) and 0.27% (inactive)
same,inhibition,[19]; [21],-28.2% and -29.3%
same,inhibition,[19]; [22],-2.5% and 13.1%
same,inhibition,"[19]; single agent, at 0.05 µM",-6% and -6.52%
same,inhibition,"[19]; single agent, at 5 µM",-28.8% and -29%
same,log fold change Tl+ flux,[2],-0.0305 (inactive)
same,log fold change Tl+ flux,[3],0.0168 (inactive)

# Reference: PubChem BioAssay
